Shown are actives, neighbours in structure and some others; about 14% of the full set was active somewhere.
FBPA Giardia inh: inhibitors of Giardia lamblia fructose-1,6-bisphosphate aldolase. purified Giardia FBPA. Potency, µM (series often up to 59.6 µM), most hits filed as inhibitors. hit rate 0.71% among 290,000. AID 2451; also: nearly all actives have a fitted effect of over 55% in size
Target sequence (A8B2U2 whole entry, looked up): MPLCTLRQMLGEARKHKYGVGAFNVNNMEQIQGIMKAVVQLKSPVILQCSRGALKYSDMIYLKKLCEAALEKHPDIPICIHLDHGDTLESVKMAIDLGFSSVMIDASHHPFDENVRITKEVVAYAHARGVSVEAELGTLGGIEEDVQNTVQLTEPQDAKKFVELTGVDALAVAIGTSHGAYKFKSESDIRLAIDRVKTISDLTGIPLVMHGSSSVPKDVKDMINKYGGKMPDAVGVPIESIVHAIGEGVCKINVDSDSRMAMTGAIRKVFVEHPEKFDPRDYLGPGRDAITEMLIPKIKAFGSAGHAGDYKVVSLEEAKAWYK
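Giardia FBPA (40 nM reagent) was preincubated 10 min at RT with compound (up to 57.5 uM final), then substrate plus GAPDH/TPI/NAD/arsenate coupling system with diaphorase/resazurin was added; resorufin fluorescence (525/598 nm) was read after 20 min.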
LmPK inhibitor: blocks Leishmania mexicana pyruvate kinase activity. Q27686. purified LmPK, Kinase-Glo ATP luminescence, 1 h. Potency, µM (titrated, usually from 57.5 µM), hits mostly inhibitors. hit rate 0.37% among 290,000. AID 1721
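Kinase-Glo luminescence read after 1 h RT reaction of 0.1 nM LmPK with 0.5 mM PEP and 0.1 mM ADP. Activity scaled between uninhibited and enzyme-free controls.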
CHX counter: counter-screen hit for Shiga toxin inhibitors, cycloheximide | cell reporter, cycloheximide protein synthesis inhibition counterscreen | max response, % | hit rate 12% among 300,000 | AID 2314; in the data active = max response mostly above about 13%, no sharp cut-off; inactive = mostly below about 14%; also: read at 38.3 µM for the half of the compounds with a filed dose
NS1 function inh: blocks influenza NS1 protein function; Potency, µM (titrated, usually from 46.1 µM); hit rate 0.4% among 270,000; calls by dose curve; also: actives are rising curves; nearly all actives have a fitted effect of over 50% in size
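Compounds were scored for reversing the slow growth caused by influenza A NS1 in S. cerevisiae, measured by optical density at 600 nm. Assay medium contained 2% galactose at pH 6.0; NS1-free yeast of the same strain were the positive control.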
Shiga inhibitor: blocks Shiga toxin action in Vero cells | Vero cells, Shiga toxin protein synthesis inhibition reporter | inhibition, % at 38.7 µM | hit rate 9.2% among 290,000; in the data active = inhibition mostly above about 28%, no sharp cut-off; inactive = mostly below about 43%
Hits are given with their value; – = inactive; ? = inconclusive; · = no result given; + = active, no number; ! = repeats disagree; [ ] = dose if it differs, or a comment. Unless noted, calls follow the shape of the dose curve; as a rule, active = well fitted curve in the direction sought with a large enough effect; inconclusive = small, poorly fitted or top-dose-only effect, or another doubt; inactive = no such curve, though single readings can be large; an effect the other way counts as inactive or inconclusive.

SMILES | FBPA Giardia inh | LmPK inhibitor | CHX counter | NS1 function inh | Shiga inhibitor
CC(C)(C)c1ccc(C(=O)NC(=S)NNC(=O)c2cccs2)cc1 | ? | – | – | – | –
O=C1C(=O)N(Cc2cccnc2)C(c2ccccn2)/C1=C(/O)c1ccc(Br)cc1 (stereo unspecified) | – | – | – | – | –
O=C(Cc1ccccc1)NCC(=O)N/N=C/c1ccc(C(=O)O)cc1 | · | – | – | – | –
c1ccc(-c2noc(-c3cccnc3)n2)nc1 | – | 14µM | 42 | ? | 80
COc1ccc(-c2cc(=NCCC(=O)O)c3cc(C)ccc3o2)cc1 | – | – | 36 | · | 148
COc1ccc(C(=O)N2N=C(c3ccc(NS(C)(=O)=O)cc3)CC2c2cccs2)cc1 (stereo unspecified) | – | – | – | – | –
CC(=O)NCCNc1ncnc2ccc(-c3ccccc3C(F)(F)F)cc12 | – | · | · | · | ·
COc1ccc(NC(=O)Nc2ccc(N(C)C)cc2)cc1 | – | ? | 30 | – | 97
COc1cc(OC)c2c(-c3cccc(-c4ccc(N(C)C)cc4)c3)cc(=O)oc2c1 | – | · | 37.2 | · | +
O=C(Nc1cccs1)Nc1cccnc1Cl | – | – | 60 | – | 59
Cc1cc(C(=O)CN2C(=O)NC3(CCCc4sccc43)C2=O)c(C)n1-c1ccccc1 (stereo unspecified) | – | – | 39 | – | 29
COc1cc(C(=O)Nc2nnc(S(=O)(=O)N3CCCCCC3)s2)cc(OC)c1OC | – | – | – | – | –
Cc1cc(S(=O)(=O)N2CCOCC2)ccc1OCC(=O)NCCCn1ccnc1 | – | – | – | – | –
Cc1ccc2c(c1C)NC(=O)C21N2CCCC2C(C(=O)c2ccc3ccccc3c2)C12C(=O)Nc1ccccc12 (stereo unspecified) | – | – | 56.4 | – | –
COC(=O)NC(c1cccc(F)c1)[C@@]1(C(=O)OC)CCCC1=O (stereo partly specified) | –[12.9 µM] | · | · | · | ·
CC(C)c1ccc(NC(=O)C2CC(=O)Nc3nc4ccccc4n32)cc1 (stereo unspecified) | – | – | 23 | – | –
CCCC(=O)Nc1ccc(-c2cn3cccnc3n2)cc1 | – | – | 31 | – | 39
CC1CCN(S(=O)(=O)c2cn(CC(=O)N3CCN(c4cccc(C(F)(F)F)c4)CC3)cn2)CC1 | · | – | – | – | –
C/C(=N\NC(=O)c1cccc(Br)c1)c1cccnc1 | – | – | 23 | – | 51
O=S(=O)(c1ccc(F)cc1)N1CCN(c2ccc(-c3ccccc3)nn2)CC1 | – | – | – | · | –
CO/N=C/c1ccc(N2CCOCC2)c([N+](=O)[O-])c1 | – | – | – | · | –
Cc1cc(C(=O)NCCC2=CCCCC2)ccc1[N+](=O)[O-] | – | – | 49.3 | – | 96.0
O=C(CSc1nnc2ccccn12)c1ccc(Cl)cc1 | – | – | 45 | · | 124
CCc1ccc(CCC(=O)Nc2ccc(Cl)cc2)o1 | – | – | 18 | – | –
Cc1cccc(-n2ncc3c(N4CCOCC4)ncnc32)c1 | – | 25.1µM | 15.4 | – | –
SMILES | FBPA Giardia inh | LmPK inhibitor | CHX counter | NS1 function inh | Shiga inhibitor
Nc1nc(N)c(N=O)c(OCC2CCCCC2)n1 | – | – | 21.3 | – | 40.7!
Fc1ccc(NCc2cn3ccccc3n2)cc1 | ? | 11µM | 53 | – | 77
CCCn1c2ccccc2c2cnn(CC(=O)NC3CCCC(C)C3C)c(=O)c21 (stereo unspecified) | · | – | – | – | –
COc1cc(SC)ccc1C(=O)NCCN1CCOCC1 | – | – | – | – | –
O=C(Cc1cccs1)NNC(=O)C12CC3CC(CC(C3)C1)C2 | – | – | – | · | –
O=C(Nc1ccc(N2CCCCC2)cc1)c1ccccc1 | – | 3.5µM | – | – | 88
COc1ccc(C(=O)N2CCC3(CCN(Cc4cc(C(F)(F)F)cc(C(F)(F)F)c4)CC3)CC2)cc1 | – | · | · | · | ·
O=C(Cc1cn2ccsc2n1)OCc1nc2ccccc2s1 | – | – | – | – | –
COc1ccc(/C(N)=N/OC(=O)c2ccc(Br)o2)cc1 | – | – | – | – | 84
Cc1cccc(NC(=O)CCCN2C(=O)C(c3ccccc3)Oc3cccnc32)c1C (stereo unspecified) | · | – | – | – | –
Cc1nn(-c2ccccc2)c(C)c1C(=O)NCc1ccccc1F | – | – | – | – | –
CC(C)(C)c1ccc(OC(=O)c2ccccc2)cc1 | – | – | – | – | –
COc1ccccc1OCCOCCOc1ccc(C)cc1Br | – | – | – | – | –
COc1ccccc1NC1=NCCS1 | – | – | – | – | –
CC(C)OCCCN1C=C2C(=O)C(C)(OC(=O)C3CCCC3)C(=O)C=C2C=C1c1ccsc1 (stereo unspecified) | ? | –[11.5 µM] | · | · | ·
COc1ccccc1NS(=O)(=O)c1cn(C)cn1 | – | – | – | – | –
O=C(Nc1nc(=O)[nH]s1)c1ccccc1 | – | – | – | · | –
Nc1nonc1NN=C1CCCCC1 | – | – | 12 | – | –
CCOC(=O)C(C)Sc1nc(-c2cccs2)ccc1C#N (stereo unspecified) | – | – | 25.3 | – | –
Cc1ccc(C(=O)COC(=O)CNC(=O)Cc2ccccc2)cc1 | · | – | – | – | –
CCOC(=O)[C@@H]1[C@H]2COc3ccccc3[C@H]2N2C(=O)N(c3cccc(F)c3)C(=O)[C@]12C | – | – | – | – | –
O=C1CCC(c2ccccc2)=NN1c1nc2ccccc2s1 | · | · | · | – | ·
Cc1ccc(C(=O)Nc2ccc3c(c2)CCC3)cc1S(=O)(=O)N1CCOCC1 | – | – | 34 | · | 98
Cn1cccc1CNC(=O)Nc1ccc(Cl)c(Cl)c1 | – | – | 37 | – | –
COc1ccc(C2CC(c3ccccc3)Oc3cc(C)c(Cl)c(C)c32)cc1 (stereo unspecified) | – | · | – | · | –
SMILES | FBPA Giardia inh | LmPK inhibitor | CHX counter | NS1 function inh | Shiga inhibitor
O=C(/C=C/c1ccccc1)Nc1cccnc1Cl | – | – | 42 | – | 105
O=C(Cc1ccccc1)Nc1ccnn1C1CCN(Cc2nccs2)CC1 | – | – | – | – | –
Oc1ccc(-c2nccc(-c3ccc(Cl)cc3Cl)n2)cc1 | – | – | – | · | –
O=C(N/N=C/c1c[nH]c2ccccc12)c1cc(-c2ccc(-c3ccccc3)cc2)n[nH]1 | – | – | 34.5 | – | 53.6
O=C(N/N=C/CCc1ccccc1)c1ccccc1 | – | – | 37 | – | 53
O=C(c1c[nH]c(C(=O)N2CCN(Cc3ccccc3)CC2)c1)C1CCCCC1 | – | – | – | · | 51.5
CC(C)(C)C1CCc2sc(-c3nnc(CCl)o3)cc2C1 (stereo unspecified) | – | – | 32 | · | 72
Cc1nc2ccc(S(=O)(=O)NCC(=O)Nc3ccc(F)cc3)cc2s1 | · | – | – | – | –
CN(/N=C/c1ccc(O)cc1O)c1ncc(C(F)(F)F)cc1Cl | – | – | – | – | –
CCNc1nc(NCC)nc(Oc2ccc(C(=O)OC)cc2)n1 | – | – | – | – | –
Nc1ccc2c(c1)C/C(=C/c1ccco1)C2=O | – | ? | 56 | – | 123
COc1ccc(Oc2ncc3nc(-c4cc(F)cc(F)c4)c(=O)n(CCC#N)c3n2)cc1 | – | · | · | · | ·
O=C(CN1C(=O)c2cccc3cccc1c23)NC1CCCCC1 | · | – | – | – | –
O=C(Cn1cc2c(n1)CCCC2)Nc1cc(-c2cccc(Cl)c2)no1 | – | – | 28.1 | – | 44.5
COc1ccc(N2CCN(c3ccc(S(=O)(=O)N(C(C)C)C(C)C)cn3)CC2)cc1 | – | – | – | – | –

Screening results as filed in PubChem BioAssay.
